# About 79,000 compounds went through this panel and 15% of them were active in at least one assay; those are over-represented in the sample as a whole. Values without a mark were called inactive. Activity calls are given as the source filed them. Rule as the data show it: active = growth inhibition above about 70%; inactive = the rest.
# Experiments:
# [1] = NCI Yeast Anticancer Drug Screen. Data for the rad52 strain (AID 147);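 also: 0% = growth of vehicle-treated control cultures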; details: S. cerevisiae rad52 mutant growth inhibition, hits give high values
# Method in brief: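 Yeast strain carrying a DNA damage repair alteration was exposed to test compounds. Growth inhibition was measured relative to vehicle-treated controls.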
# [2] = NCI Yeast Anticancer Drug Screen. Data for the wt1 strain (AID 149);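 also: 0% = growth of vehicle-treated wt1 cultures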; details: S. cerevisiae wt1 strain (SPY 50644) growth inhibition, hits give high values
# Method in brief: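 Yeast wt1 strain exposed to compounds; growth inhibition measured relative to vehicle-treated controls.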
# [3] = NCI Yeast Anticancer Drug Screen. Data for the rad50EPP+ strain (AID 151);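 also: 0% = growth of vehicle-treated control cultures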; details: S. cerevisiae rad50 mutant strain, hits give high values
# Method in brief: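 Yeast strain carrying rad50 alteration (rad50EPP+) exposed to compounds; growth inhibition measured relative to vehicle-treated controls.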
# [4] = NCI Yeast Anticancer Drug Screen. Data for the mgt1 strain (AID 153); details: S. cerevisiae mgt1 mutant growth inhibition, hits give high values
# Method in brief: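 Yeast mgt1 strain (DNA repair/cell-cycle alteration panel) exposed to compounds; growth inhibition measured relative to vehicle-treated controls.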
# [5] = NCI Yeast Anticancer Drug Screen. Data for the rad50 strain (AID 155);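 also: 0% = growth of vehicle-only cultures of the same strain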; details: S. cerevisiae rad50 strain growth inhibition, hits give high values
# Method in brief: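 Yeast carrying a defined DNA repair defect were exposed to test compounds, and growth was compared with vehicle-treated controls to give percent inhibition.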
# [6] = NCI Yeast Anticancer Drug Screen. Data for the mec2-1 strain (AID 157); details: S. cerevisiae mec2-1 strain, hits give high values
# Method in brief: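 mec2-1 yeast strain, carrying an alteration in DNA damage repair or cell cycle control, was exposed to compounds; growth inhibition was measured relative to vehicle-treated controls.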
# [7] = NCI Yeast Anticancer Drug Screen. Data for the rad14 strain (AID 159);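 also: 0% = growth of vehicle-treated control cultures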; details: S. cerevisiae rad14 strain growth inhibition, hits give high values
# Method in brief: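 Yeast cells carrying a defined DNA-repair defect were exposed to compounds, and growth inhibition was calculated relative to vehicle-treated control cultures.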
# [8] = NCI Yeast Anticancer Drug Screen. Data for the sgs1 mgt1 strain (AID 161);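 also: 0% = growth of cultures given vehicle only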; details: S. cerevisiae sgs1 mgt1 strain, hits give high values
# Method in brief: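 Percent growth inhibition was derived by comparing compound-exposed mutant yeast with vehicle-exposed cultures. The strain carries alterations in DNA damage repair.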
# [9] = NCI Yeast Anticancer Drug Screen. Data for the CLN2oe strain (AID 163);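 also: 0% = growth of vehicle-only control cultures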; details: S. cerevisiae CLN2oe strain, hits give high values
# Method in brief: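 Yeast cells carrying a defined cell-cycle control alteration were exposed to test compounds. Growth inhibition was scored against vehicle-treated control cultures.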
# [10] = NCI Yeast Anticancer Drug Screen. Data for the bub3 strain (AID 167); details: S. cerevisiae bub3 mutant strain, hits give high values
# Method in brief: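 Compounds were applied to a genetically altered yeast strain carrying a cell-cycle control defect. Growth inhibition was scored against vehicle-treated controls.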
# [11] = NCI Yeast Anticancer Drug Screen. Data for the wt2 strain (AID 169);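 also: 0% = growth of vehicle-treated yeast cultures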; details: S. cerevisiae wt2 strain growth inhibition, hits give high values
# Method in brief: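 Yeast cells were exposed to test compounds, and growth inhibition was measured relative to vehicle-treated controls.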
# [12] = NCI Yeast Anticancer Drug Screen. Data for the mlh1 strain (AID 171);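 also: 0% = growth of vehicle-treated control cultures of the same strain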; details: S. cerevisiae mlh1 strain growth inhibition, hits give high values
# Method in brief: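 Yeast carrying a defined genetic alteration in DNA damage repair or cell cycle control were exposed to test compounds. Growth inhibition was measured relative to vehicle-treated controls.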
# [13] = NCI Yeast Anticancer Drug Screen. Data for the mlh1 rad18 strain (AID 175); details: S. cerevisiae mlh1 rad18 strain growth inhibition, hits give high values
# Method in brief: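 Growth inhibition of the yeast strain was measured after compound exposure and expressed relative to vehicle-treated controls. The strain carries defined defects in DNA damage repair.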
# [14] = NCI Yeast Anticancer Drug Screen. Data for the rad18 strain (AID 177); details: S. cerevisiae rad18 mutant growth inhibition, hits give high values
# Method in brief: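 Yeast carrying a defined DNA damage repair alteration were exposed to compounds. Growth inhibition was expressed relative to vehicle-treated controls.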
# [15] = at 5.0 µM (retest, dose inferred, filed as 0.5)
# [16] = at 50.0 µM (retest, dose inferred, filed as 5.0)
compound,measurement,setting,value
O=C(Nc1ccc(Cl)cc1)Nc1nnc2nc(C(C(=O)c3cccc([N+](=O)[O-])c3Cl)c3nc4nnc(NC(=O)Nc5ccc(Cl)cc5)n4[nH]c3=O)c(=O)[nH]n12,growth inhibition,[1]; at 1.2 µM,2%
same,growth inhibition,[1]; at 3.7 µM,2%
same,growth inhibition,[1]; at 11.0 µM,2%
same,growth inhibition,[1]; at 33.0 µM,4%
same,growth inhibition,[1]; at 100.0 µM,52%
same,growth inhibition,[2]; at 1.2 µM,1%
same,growth inhibition,[2]; at 3.7 µM,1%
same,growth inhibition,[2]; at 11.0 µM,3%
same,growth inhibition,[2]; at 33.0 µM,-1%
same,growth inhibition,[2]; at 100.0 µM,30%
same,growth inhibition,[3]; at 1.2 µM,4%
same,growth inhibition,[3]; at 3.7 µM,5%
same,growth inhibition,[3]; at 11.0 µM,8%
same,growth inhibition,[3]; at 33.0 µM,23%
same,growth inhibition,[3]; at 100.0 µM,29%
same,growth inhibition,[4]; at 1.2 µM,0%
same,growth inhibition,[4]; at 3.7 µM,1%
same,growth inhibition,[4]; at 11.0 µM,0%
same,growth inhibition,[4]; at 33.0 µM,15%
same,growth inhibition,[4]; at 100.0 µM,47%
same,growth inhibition,[5]; at 1.2 µM,1%
same,growth inhibition,[5]; at 3.7 µM,0%
same,growth inhibition,[5]; [15],-12%
same,growth inhibition,[5]; at 11.0 µM,2%
same,growth inhibition,[5]; at 33.0 µM,2%
same,growth inhibition,[5]; [16],10%
same,growth inhibition,[5]; at 50.0 µM,99.5% (active)
same,growth inhibition,[5]; at 100.0 µM,31%
same,growth inhibition,[6]; at 1.2 µM,-4%
same,growth inhibition,[6]; at 3.7 µM,-2%
same,growth inhibition,[6]; [15],-2%
same,growth inhibition,[6]; at 11.0 µM,-12%
same,growth inhibition,[6]; at 33.0 µM,0%
same,growth inhibition,[6]; [16],10%
same,growth inhibition,[6]; at 50.0 µM,99.5% (active)
same,growth inhibition,[6]; at 100.0 µM,68%
same,growth inhibition,[7]; at 1.2 µM,0%
same,growth inhibition,[7]; at 3.7 µM,-3%
same,growth inhibition,[7]; at 11.0 µM,0%
same,growth inhibition,[7]; at 33.0 µM,1%
same,growth inhibition,[7]; at 100.0 µM,56%
same,growth inhibition,[8]; [15],2%
same,growth inhibition,[8]; [16],28%
same,growth inhibition,[8]; at 50.0 µM,99% (active)
same,growth inhibition,[9]; at 1.2 µM,-6%
same,growth inhibition,[9]; at 3.7 µM,-8%
same,growth inhibition,[9]; at 11.0 µM,-5%
same,growth inhibition,[9]; at 33.0 µM,-12%
same,growth inhibition,[9]; at 100.0 µM,37%
same,growth inhibition,[10]; at 1.2 µM,-5%
same,growth inhibition,[10]; at 3.7 µM,-5%
same,growth inhibition,[10]; [15],-22%
same,growth inhibition,[10]; at 11.0 µM,-7%
same,growth inhibition,[10]; at 33.0 µM,-8%
same,growth inhibition,[10]; [16],22%
same,growth inhibition,[10]; at 50.0 µM,99.5% (active)
same,growth inhibition,[10]; at 100.0 µM,64%
same,growth inhibition,[11]; at 1.2 µM,-1%
same,growth inhibition,[11]; at 3.7 µM,-2%
same,growth inhibition,[11]; at 11.0 µM,-2%
same,growth inhibition,[11]; at 33.0 µM,-2%
same,growth inhibition,[11]; at 100.0 µM,32%
same,growth inhibition,[12]; at 1.2 µM,1%
same,growth inhibition,[12]; at 3.7 µM,-2%
same,growth inhibition,[12]; at 11.0 µM,2%
same,growth inhibition,[12]; at 33.0 µM,-1%
same,growth inhibition,[12]; at 100.0 µM,35%
same,growth inhibition,[13]; [15],-20%
same,growth inhibition,[13]; [16],55%
same,growth inhibition,[13]; at 50.0 µM,99.4% (active)
same,growth inhibition,[14]; at 1.2 µM,-1%
same,growth inhibition,[14]; at 3.7 µM,-3%
same,growth inhibition,[14]; at 11.0 µM,-12%
same,growth inhibition,[14]; at 33.0 µM,-2%
same,growth inhibition,[14]; at 100.0 µM,45%
O=C1/C(=C/c2ccccc2)CCCC1CN1CCCCC1 (stereo not given),growth inhibition,[1]; at 1.2 µM,13%
same,growth inhibition,[1]; at 3.7 µM,35%
same,growth inhibition,[1]; at 11.0 µM,56%
same,growth inhibition,[1]; at 33.0 µM,72% (active)
same,growth inhibition,[1]; at 100.0 µM,78% (active)
same,growth inhibition,[2]; at 1.2 µM,10%
same,growth inhibition,[2]; at 3.7 µM,19%
same,growth inhibition,[2]; at 11.0 µM,28%
same,growth inhibition,[2]; at 33.0 µM,31%
same,growth inhibition,[2]; at 100.0 µM,34%
same,growth inhibition,[3]; at 1.2 µM,-2%
same,growth inhibition,[3]; at 3.7 µM,-1%
same,growth inhibition,[3]; at 11.0 µM,15%
same,growth inhibition,[3]; at 33.0 µM,46%
same,growth inhibition,[3]; at 100.0 µM,51%
same,growth inhibition,[4]; at 1.2 µM,16%
same,growth inhibition,[4]; at 3.7 µM,44%
same,growth inhibition,[4]; at 11.0 µM,59%
same,growth inhibition,[4]; at 33.0 µM,85% (active)
same,growth inhibition,[4]; at 100.0 µM,96% (active)
same,growth inhibition,[5]; at 1.2 µM,13%
same,growth inhibition,[5]; at 3.7 µM,26%
same,growth inhibition,[5]; [15],29%
same,growth inhibition,[5]; at 11.0 µM,39%
same,growth inhibition,[5]; at 33.0 µM,61%
same,growth inhibition,[5]; [16],79% (active)
same,growth inhibition,[5]; at 50.0 µM,72.3% (active)
same,growth inhibition,[5]; at 100.0 µM,68%
same,growth inhibition,[6]; at 1.2 µM,16%
same,growth inhibition,[6]; at 3.7 µM,22%

# Reference: PubChem BioAssay (NCI)
